Assay results reported in PubChem BioAssay (NCATS).
Inconclusive results are not listed. Activity calls are given as the source filed them. Calls come from the whole dose curve; as a rule, active = well fitted inhibition curve with a large enough effect; inconclusive = small, poorly fitted or top-dose-only effect; inactive = flat fitted curve, though single readings scatter.

Assays:
Test in all cases: qHTS profiling for inhibitors of Plasmodium falciparum proliferation (AID 504749); note: nearly all actives have a fitted effect of over 60% in size
Conditions in all cases: P. falciparum in erythrocytes, SYBR Green DNA, 72 h; series mostly up to 28.7 µM
[1] = system: 3D7
How it was run: (§1)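 P. falciparum-infected erythrocytes (0.3% parasitemia, 2.5% hematocrit) incubated with compound 72 h at 37 C, 5% CO2. Parasite DNA detected by SYBR Green after lysis, overnight at room temperature; normalised to 0.29 uM artemisinin and DMSO.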

[2] = system: 7G8
How it was run: as §1

[3] = system: CP185
How it was run: as §1

[4] = system: CP194
How it was run: as §1

[5] = system: CP201
How it was run: as §1

[6] = system: CP237
How it was run: as §1

[7] = system: CP238
How it was run: as §1

[8] = system: CP262
How it was run: as §1

[9] = system: CP265
How it was run: as §1

[10] = system: CP268
How it was run: as §1

[11] = system: CP305
How it was run: as §1

[12] = system: CP335
How it was run: as §1

[13] = system: DIV30
How it was run: as §1

[14] = system: Dd2
How it was run: as §1

[15] = system: ECU
How it was run: as §1

[16] = system: GB4
How it was run: as §1

[17] = system: HB3
How it was run: as §1

[18] = system: P94_40
How it was run: as §1

[19] = system: PC26
How it was run: as §1

[20] = system: TAB109
How it was run: as §1

Measured: Potency

Oc1ccc(/C=C\c2cc(O)cc(O)c2)cc1
inactive: all assays above
